For 4 molecules, normalized growth results are on record in PubChem BioAssay AID1159580 (chemical genetic matrix, 2015).

A short description of this experiment: chemical genetic growth profiling, strain panel (AID 1159580).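 Note: tested at 20 µM; growth read once vehicle control cultures reached saturation at 30 °C; 1 = growth at the plate median or of vehicle wells; lower values mean less growth of the strain.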 The settings on record: growth OD.
Setting [1] is: S. cerevisiae deletion strains, locus YDR150W, strain NUM1, hits give low values.
[2] abbreviates: S. cerevisiae deletion strains, locus YGR078C, strain PAC10, hits give low values.
[3] abbreviates: S. cerevisiae deletion strains, locus YNL153C, strain GIM3, hits give low values.
[4] abbreviates: S. cerevisiae deletion strains, locus YNL322C, strain KRE1, hits give low values.
The mark [5] stands for this setting: S. cerevisiae deletion strains, locus YPL055C, strain LGE1, hits give low values.
The mark [6] stands for this setting: S. cerevisiae deletion strains, locus YAL040C, strain CLN3, hits give low values.
Setting [7] is: S. cerevisiae deletion strains, locus YCL061C, strain MRC1 (second series), hits give low values.
Where [8] appears, read: S. cerevisiae deletion strains, locus YDR363W, strain ESC2, hits give low values.
[9] abbreviates: S. cerevisiae deletion strains, locus YER002W, strain NOP16, hits give low values.
Setting [10] is: S. cerevisiae deletion strains, locus YMR307W, strain GAS1, hits give low values.
[11] abbreviates: S. cerevisiae deletion strains, locus YNL175C, strain NOP13, hits give low values.
The mark [12] stands for this setting: S. cerevisiae deletion strains, locus YNL197C, strain WHI3, hits give low values.
Where [13] appears, read: S. cerevisiae deletion strains, locus YNL224C, strain SQS1, hits give low values.
The mark [14] stands for this setting: S. cerevisiae deletion strains, locus YOR083W, strain WHI5 (second series), hits give low values.
The mark [15] stands for this setting: S. cerevisiae deletion strains, locus YGR229C, strain SMI1, hits give low values.

About 2,000 (36%) of roughly 5,500 compounds were called active. Inconclusive results (about 18%) are left out. Some of the results follow. Values without a mark were called inactive. Cut-off read from the data, not from the text of the source: active = normalized growth mostly below about 0.91 (no sharp cut-off); inconclusive = no clear call, values can overlap the other calls; inactive = mostly above about 0.92.

Take `Cc1cc(/C=N/NC(N)=S)c2c(C)ccc(C(C)C)cc1-2`: the normalized growth is 1.02 (S. cerevisiae deletion strains, locus YAL013W, strain DEP1, hits give low values); 1.04 (S. cerevisiae deletion strains, locus YBR229C, strain ROT2, hits give low values); 1.02 (S. cerevisiae deletion strains, locus YCL061C, strain MRC1, hits give low values); 1.05 (S. cerevisiae deletion strains, locus YDL101C, strain DUN1, hits give low values); 1.01 (S. cerevisiae deletion strains, locus YDL134C, strain PPH21, hits give low values); 1 under setting [1]. Also, the normalized growth runs as follows: (S. cerevisiae deletion strains, locus YEL061C, strain CIN8, hits give low values) 1.01; under setting [2], 1.01; (S. cerevisiae deletion strains, locus YHR030C, strain SLT2, hits give low values) 1.12; (S. cerevisiae deletion strains, locus YHR087W, strain rtc3, hits give low values) 1.06; (S. cerevisiae deletion strains, locus YJR043C, strain POL32, hits give low values) 1.01; (S. cerevisiae deletion strains, locus YJR075W, strain HOC1, hits give low values) 1.02. Moreover, the normalized growth is 1.02 (S. cerevisiae deletion strains, locus YLR039C, strain RIC1, hits give low values); 1.03 (S. cerevisiae deletion strains, locus YLR058C, strain SHM2 (second series), hits give low values); 1.03 (S. cerevisiae deletion strains, locus YLR085C, strain ARP6, hits give low values); 1.02 (S. cerevisiae deletion strains, locus YLR262C, strain YPT6, hits give low values); 1.07 (S. cerevisiae deletion strains, locus YML094W, strain GIM5, hits give low values); 1.03 (S. cerevisiae deletion strains, locus YMR219W, strain ESC1, hits give low values). The normalized growth is 0.986 (S. cerevisiae deletion strains, locus YMR263W, strain SAP30, hits give low values); 1.02 under setting [3]; 1.05 (S. cerevisiae deletion strains, locus YNL298W, strain CLA4 (second series), hits give low values); 1.06 [resistant] (active) under setting [4]; 1.08 (S. cerevisiae deletion strains, locus YNR030W, strain Alg12, hits give low values); 1.04 under setting [5]. In addition, the normalized growth is 1.01 (S. cerevisiae deletion strains, locus YPL241C, strain CIN2, hits give low values); 1.17 (S. cerevisiae deletion strains, locus YPR135W, strain CTF4, hits give low values); 1.02 (S. cerevisiae strains, strain wild type, hits give low values).
With `CN(C(=O)Cc1ccc(Cl)c(Cl)c1)C(CN1CCCC1)c1cccc(OCC(=O)O)c1` (configuration not stated), the normalized growth under setting [6] is 0.998; the normalized growth under setting [7] was 0.995; the normalized growth under setting [1] was 1; the normalized growth under setting [8] is 0.961; the normalized growth under setting [9] was 0.992; the normalized growth under setting [10] is 0.989. In addition, the normalized growth reads like this: under setting [3], 1.01; under setting [11], 0.995; under setting [12], 0.997; under setting [13], 0.99; under setting [14], 0.999; under setting [5], 1.01.
As for `C[C@H](Cc1ccc2c(c1)OC(C(=O)O)(C(=O)O)O2)NC[C@H](O)c1cccc(Cl)c1`, the normalized growth by setting is: under setting [6], 1.02; under setting [7], 1.01; under setting [8], 0.998; under setting [9], 0.992; under setting [2], 1.01; under setting [15], 1.01. Besides, the normalized growth under setting [10] was 1.02; the normalized growth under setting [3] is 0.967; the normalized growth under setting [11] is 1; the normalized growth under setting [12] is 0.987; the normalized growth under setting [13] was 1; the normalized growth under setting [4] is 1. Moreover, the normalized growth under setting [14] was 0.985.
Regarding `CC(Cc1ccc(OCC(=O)O)cc1)NCC(O)c1cccc(Cl)c1` (configuration not stated), the normalized growth is 0.97 under setting [6]; 0.182 (active) under setting [1]; 1.01 under setting [9]; 1.01 under setting [2]; 1.02 under setting [15]; 1.02 (S. cerevisiae deletion strains, locus YNL128W, strain TEP1, hits give low values). In addition, the normalized growth runs as follows: under setting [11], 0.984; under setting [12], 0.979; under setting [13], 0.99; under setting [14], 0.977.
